From PubChem BioAssay AID651582 (Sanford-Burnham Center for Chemical Genomics, 2012)
About 1,500 (0.65%) of roughly 230,000 compounds were called active.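 Rule for the calls: active = pattern-corrected inhibition of lipid staining of at least 50% with the nuclear-stain viability signal not falling by more than 50%; inactive = the rest, inconclusive results apart.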 For the sample, actives were picked, then their nearest neighbours and some compounds at random.

assay: inhibitors of triacylglycerol accumulation, primary screen, cell-based, uHTS, fluorescence, H9c2 (AID 651582); details: H9c2 cells, Nile Red lipid (TAG) fluorescence, at 12.5 µM, cells loaded with 200 µM oleic acid; DAPI nuclei signal change (viability), lower = more cytotoxic: measured here: DAPI nuclei count viability; inhibition: stronger effect = higher value;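 for inhibition: 0% = DMSO wells and 100% = triacsin C control wells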

Compound	DAPI nuclei signal change (viability), lower = more cytotoxic	inhibition
Cc1ccc(/C=N/NC(=S)Nc2cccc(S(=O)(=O)N(C)C)c2)o1	-39%	65.8% (active)
COc1ccc2sc(-c3ccc(N(C)C)cc3)c(-c3ccc4cc[nH]c4c3)c2c1	224%	24.3% (inactive)
O=C(C[C@H]1C[C@H](C(=O)N2CCOCC2)[C@@]2(CCC3CCCC3)c3[nH]c4ccc(Cl)cc4c3CCN2C1=O)NCc1ccco1	8.62%	28.1% (inactive)
Cc1cc(N/N=C\c2ccc(Br)cc2)nc(-n2nc(C)cc2C)n1	-21.7%	59% (active)
COc1ccc(S(=O)(=O)N2CCCCC2c2cc(C(=O)NCc3ccc(F)cc3)no2)cc1 (stereo not given)	-7.14%	11.8% (inactive)
Cc1cccc(OCC(=O)OCC(=O)Nc2ccc(Cl)cn2)c1	5.47%	-14.4% (inactive)
OC(c1ccc(Cl)cc1)c1ncc(-c2ccc(Cl)cc2)[nH]1 (stereo not given)	11%	-53.7% (inactive)
O=C(COC(=O)c1cccc(Cl)c1Cl)NC1CCCCCC1	6.13%	-15.2% (inactive)
COc1ccc(NC(=O)CN(C)CC(=O)Nc2cccc(C(F)(F)F)c2)cc1	6.16%	-9.17% (inactive)
COc1ccc(N2CCN(Cc3cc(=O)oc4ccc5ccccc5c34)CC2)cc1	4.7%	7.86% (inactive)
Cc1nnc(N/N=C/c2ccccn2)[nH]c1=O	-33.8%	53.3% (active)
CCN(CC(=O)Nc1ccc(NC(C)=O)cc1)C(=O)CSC(=S)N1CCCC1	-7.39%	-13.5% (inactive)
C=C(C)C(=O)O[C@H]1C/C(C)=C\C(=O)/C=C(\C)[C@H](O)[C@@H]2OC(=O)C(=C)[C@@H]21	-49.2%	51.2% (active)
O=C(COC(=O)/C=C/c1cccc(Cl)c1)NCc1cccs1	-2.53%	1.94% (inactive)
COc1ccc(OCC(=O)NNC(=O)c2ccc(-c3ccccc3)cc2)cc1	-4.12%	-6.97% (inactive)
O=C(Cn1cnc2c(OCc3ccccc3)ncnc21)NCCCn1ccnc1	9.45%	-7.19% (inactive)
O=C(O)c1ccc(NN=CC2=C(N3CCOCC3)/C(=C/c3ccccc3)CC2)cc1	1.8%	2.29% (inactive)
CC(=O)NCc1ccc(-c2csc(NC(=O)CCCc3nc4ccccc4c(=O)[nH]3)n2)cc1	0.981%	12% (inactive)
Cc1onc(NC(=O)c2ccc([N+](=O)[O-])o2)c1Br	-38.7%	59.1% (active)
C=CCn1c(SCc2c(C)noc2C)nc2sc3c(c2c1=O)CCC(C)C3 (stereo not given)	-30.5%	85.1% (active)
CS(=O)(=O)/C(C#N)=C/c1cccn1S(=O)(=O)c1ccc([N+](=O)[O-])cc1	8.58%	-3.62% (inactive)
CN(C)S(=O)(=O)c1cccc(NC(=O)COc2ccc3ccccc3c2)c1	-8.57%	-14% (inactive)
COc1ccccc1-n1c(=S)[nH]c2c(sc(=S)n2-c2ccc(C)cc2C)c1=O	-48.2%	65.4% (active)
Clc1ccc(N/N=C/c2cccs2)nn1	3.1%	-6.69% (inactive)
COc1ccc(-c2ccc3c(c2)C2CC3CCN2CCC#N)cc1 (stereo not given)	3.73%	-6.07% (inactive)
Cc1onc(-c2c(F)cccc2Cl)c1C(=O)OCC(=O)N1C(C)CCCC1C (stereo not given)	-2.4%	8.89% (inactive)
CN1OC[C@@H]2CN[C@H](c3ccc(-c4ccccc4)cc3)C[C@@H]21	-19.9%	37.5% (inactive)

Compound	DAPI nuclei signal change (viability), lower = more cytotoxic	inhibition
Cc1cc(Oc2ccccc2)nc(N2CCOCC2)n1	6.77%	-9.8% (inactive)
O=c1c(Cl)c(NC2CC2)cnn1-c1ccccc1	-5.81%	-2.29% (inactive)
CNc1cncc(-c2ccc(NS(C)(=O)=O)cc2)n1	-24.4%	24.8% (inactive)
CSc1nc2ccc(NC(=O)c3c(F)cccc3F)cc2s1	1.73%	-11.3% (inactive)
COc1cc(OC)cc(C(=O)NNC(=O)CCOc2ccccc2OC)c1	-6.59%	7.42% (inactive)
CCCNC(=O)c1cc(C2CCCCN2S(=O)(=O)c2cn(C)cn2)on1 (stereo not given)	4.91%	3.78% (inactive)
COC(C[C@@H](O)C[C@H](O)[C@H](C)OCc1ccccc1)OC	5.91%	-1.79% (inactive)
CCCCN(C=O)c1c(CC)nc2c(OCc3ccccc3C(=O)OC)cccn12	-7.9%	4.1% (inactive)
O=C(CN1CCN(Cc2ccccc2)CC1)NC(c1ccccc1)c1ccccc1	4.91%	-87.5% (inactive)
COc1ccc(Nc2ccc3ccccc3c2)cc1	8.55%	8.64% (inactive)
CN(CC1CCCO1)S(=O)(=O)c1ccc(C(=O)Nc2ccc([N+](=O)[O-])cc2)cc1 (stereo not given)	3.29%	-15.4% (inactive)
C=CC(=O)Nc1ccc(Nc2ccnc(Nc3ccc(N4CCN(C)CC4)cc3)n2)cc1	-47%	88.2% (active)
CNC(=O)c1ccc(NC(=O)c2cccc(C(F)(F)F)c2)cc1	-4.98%	-1.2% (inactive)
CCCC[C@H]1COCCS(=O)(=O)N1Cc1cccc(Cl)c1	-5.51%	5.89% (inactive)
Cc1cccc(NC(=O)CN2C(=O)c3ccccc3C2=O)c1C	2.88%	-5.58% (inactive)
CC1=C(C(=O)Nc2cccc(C(=O)NCC(C)c3ccccc3)c2)SCCO1 (stereo not given)	-4.49%	4.45% (inactive)
O=C1CC2(CCN(C(=O)COc3ccc(F)cc3)CC2)Oc2ccccc21	-14.6%	21.4% (inactive)
Cc1ccc(S(=O)(=O)N2CCN(C(=O)c3cc(S(=O)(=O)N4CCOCC4)ccc3F)CC2)cc1	-10.8%	2.68% (inactive)
COC(=O)c1ccc(SCc2ccccc2)nc1	0.616%	-5.84% (inactive)
COc1ccc(C(=O)NCc2ccccc2C)cc1S(=O)(=O)NC1CCCC1	1.26%	-5.94% (inactive)
Cn1c(CCN2CCN(c3ccccn3)CC2)nc2cc(NS(=O)(=O)c3ccc(F)cc3)ccc21	6.59%	-5.66% (inactive)
C=CCOC(=O)N1CCC2CC1c1cc(-c3ccc(OC)cc3)ccc12 (stereo not given)	8.41%	-34.5% (inactive)
CCCOc1ccccc1C1CC(=O)Nc2cc3c(cc21)OCO3 (stereo not given)	-7.65%	28.7% (inactive)
O=C(COC(=O)c1ccc(F)cc1)NCC1COc2ccccc2O1 (stereo not given)	-0.149%	4.29% (inactive)
Nc1ccccc1Sc1ccc(C(F)(F)F)cc1[N+](=O)[O-]	8.68%	-15.4% (inactive)
N#Cc1ccc(-c2ccc3nccn3c2)cc1	18.4%	-21.5% (inactive)
COc1ccc(NC(=O)CNc2cc(S(=O)(=O)N3CCOCC3)ccc2N2CCOCC2)c(OC)c1	15.7%	-15.8% (inactive)

Compound	DAPI nuclei signal change (viability), lower = more cytotoxic	inhibition
COc1cccc(NC(=O)CN(C)C(=O)c2ccccc2CCc2ccccc2)c1	-2.81%	1.2% (inactive)
C(=N\N1CCN(c2ccccn2)CC1)/C1=C(N2CCOCC2)C(=C/c2ccccc2)/CC1	12.6%	8.28% (inactive)
CN(C)CCCN(C(=O)COc1ccccc1)c1nc2c(Cl)cccc2s1	-0.936%	15.4% (inactive)
OCCCNc1nccc(-c2cc(Nc3cccc(Cl)c3)ncn2)n1	-53.6%	91.3% (inactive)
O=C1c2ccccc2C(=O)c2c1cccc2N1CCN(Cc2ccccc2)CC1	4.09%	114% (active)
COc1ccc(S(=O)(=O)N2CCc3ccccc32)cc1C(=O)Nc1cc(S(C)(=O)=O)ccc1Cl	-36.5%	61.6% (active)
O=C(Nc1ccc(Br)cn1)c1ccc([N+](=O)[O-])o1	-72.2%	83.9% (inactive)
Cc1nc2c(OCC(=O)C(C)(C)C)cccn2c1N(C)Cc1cccs1	21.8%	-5.32% (inactive)
CC(C)n1cnc2c(Nc3cccc(Cl)c3)nc(N(CCO)CCCO)nc21	-20.3%	56.1% (active)
O=C(Nc1ccc(OC(F)(F)F)cc1)c1ccc2c(c1)no[n+]2[O-]	-44.5%	57.3% (active)
O=C(Nc1ccccc1Cl)Nc1cccc2cccnc12	2.86%	20.5% (inactive)
COCCNc1ncnc2c1ncn2[C@H]1CN(CCN2CCOCC2)C[C@@H](CO)O1	-0.911%	0.573% (inactive)
CCN(CC)CCN(C(=O)c1ccc2c(c1)CCCC2)c1nc2c(OC)cccc2s1	40%	-1.62% (inactive)
COc1ccc(Nc2cc(=O)oc3ccccc23)cc1	-14.8%	52.3% (active)
CCc1ccc(OCC(O)CN2CCN(CCO)CC2)cc1 (stereo not given)	4.43%	-3.68% (inactive)
COc1ccc(-c2cc(C(F)(F)F)nc(S(C)(=O)=O)n2)cc1OC	-22.6%	52.7% (active)
Cc1ccc(/C=N/NC(=S)NC2CCCCC2)o1	-2.44%	15.8% (inactive)
CCc1ccc(-n2c(=S)sc3c(=O)n(-c4ccccc4OC)c(=S)[nH]c32)cc1	8.9%	-2.37% (inactive)
COc1ccc(-c2ccc(CN3C(CC(C)C)C(=O)N(Cc4cn(CC5CCCCC5)nn4)CCS3(=O)=O)cc2)cc1 (stereo not given)	-3.84%	14.3% (inactive)
COC(=O)c1ccc(-c2c(-c3ccccc3)ncc3cc(OC)c(OC)cc23)cc1	-46.2%	70.6% (active)
CCN(c1ccccc1)S(=O)(=O)c1ccc(C(=O)Nc2ccccc2OC)cc1	2.43%	4.73% (inactive)
COc1ccc2sc(-c3ccc(N(C)C)cc3)c(C#CCO)c2c1	426%	66.7% (active)
Cc1cc(N2CCN(c3ccccc3)CC2)nc(N2CCOCC2)n1	-3.71%	14.3% (inactive)
COc1ccc2sc(-c3ccc(S(C)(=O)=O)cc3)c(C#Cc3cncn3C)c2c1	54.1%	93.5% (active)
COc1ccc(S(=O)(=O)N2CCN(CC(=O)NCC3(N4CCOCC4)CCCCC3)CC2)cc1	-5.18%	-1.89% (inactive)
COc1cc(Cl)c(C)cc1NC(=O)CSc1nnc(CN2CCCC2)o1	4.62%	1.12% (inactive)
